# According to the supplement of paper PMC3334620:
# Over roughly 33,000 sequences, “E-score (-0.5 to 0.5)” has its median near -0.0034; the highest 2% begin near 0.25. The full list was thinned out, with the highest values kept by preference.
# Target: T1, Yap3 (UniProt P38749)
# T1 sequence: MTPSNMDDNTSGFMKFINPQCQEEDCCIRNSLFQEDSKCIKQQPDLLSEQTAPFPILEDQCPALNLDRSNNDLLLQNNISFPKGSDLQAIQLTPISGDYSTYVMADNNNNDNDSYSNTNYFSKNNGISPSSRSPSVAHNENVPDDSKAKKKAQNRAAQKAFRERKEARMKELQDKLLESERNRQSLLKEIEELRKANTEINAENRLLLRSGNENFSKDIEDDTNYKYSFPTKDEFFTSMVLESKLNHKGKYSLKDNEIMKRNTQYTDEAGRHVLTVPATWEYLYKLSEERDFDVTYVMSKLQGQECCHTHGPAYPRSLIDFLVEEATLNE
# Test: PBM E-score (8-mer binding enrichment) (E-score (-0.5 to 0.5)); higher = stronger / more preferred TF binding
# Conditions: protein concentration: 100 nM; construct: GST-full length
# In short: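 Yeast transcription factors carrying a GST tag, as full-length proteins or DNA-binding domains, were produced by PURExpress in vitro transcription/translation. About 100-200 nM protein was applied to universal all-10-mer Agilent arrays, double-stranded by primer extension on fresh or once-stripped slides. Bound protein was detected with fluorescent anti-GST, and scans were normalised with masliner. The Universal PBM Analysis Suite gave each ungapped eight-base word, pooled with its reverse complement, an E-score, a modified Wilcoxon-Mann-Whitney statistic.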
row,Sequence,PBM E-score
1,ACAGCCAT,-0.0294
2,GTAATTAC,0.306
3,ACAAACAA,0.173
4,GCGATTAA,0.216
5,ACGGCAAA,0.134
6,ATATTACG,0.412
7,GCAGTGTA,0.0324
8,CATATTTC,0.0493
9,TTACAAAA,0.256
10,AATTTACC,0.145
11,GTGTAACA,-0.00489
12,ACCCTGCA,0.122
13,AAGAGCCG,-0.0966
14,ACATATAC,0.146
15,AATGATTC,0.115
16,CGACCGCG,-0.129
17,AGTATATA,0.364
18,AAGTATCA,0.052
19,ATATATTA,0.32
20,ATAATAAC,0.173
21,CAGACCTC,-0.181
22,CGTATCGC,0.0192

row,Sequence,PBM E-score
1,ATTTTTAA,0.295
2,CATGTTGA,0.255
3,ATTATCGG,-0.0264
4,ACGGCAAG,0.1
5,ATTAACAG,0.0676
6,GCCAAGTA,-0.0708
7,TATTTCAA,0.235
8,CTCCATAA,-0.0865
9,AATAGAAA,0.138
10,ACGGAGAT,-0.0531
11,AGTGGAAC,-0.0961
12,TTAAAGAA,0.19
13,ATCAGTAG,0.0393
14,CTTGGTAA,0.101
15,AGTTGATC,0.0597
16,ATGAGAAA,0.181
17,AAAATGAC,0.13
18,AAACCACC,0.0609
19,AATCCGGA,0.256
20,ATGAAAAG,0.122
21,AATAGATA,0.267
22,AAGGTCAT,-0.047

row,Sequence,PBM E-score
1,AGATTCGC,-0.0247
2,ATTTAAGG,0.0621
3,AAAAACGA,0.256
4,ATTAACAC,0.273
5,ATATCAGG,-0.0437
6,CCACCAAC,0.0331
7,CTAATGTA,0.148
8,AGTCCTAC,-0.125
9,CAATATGA,0.174
10,ATTTAGTG,0.204
11,ACAGAGGT,-0.0174
12,ATTACGGC,0.241
13,AATAATTA,0.316
14,AATTTCCG,0.237
15,CATCCTAG,-0.0476
16,ACAACATG,0.136
17,AATGTGAA,0.255
18,CATAATCC,0.0889
19,AAGAACGA,0.142
20,GCATTACA,0.1
21,ACCAGGAG,-0.207
22,CATATCAG,0.064

row,Sequence,PBM E-score
1,ATAAACAC,0.1
2,CTCACGAA,0.05
3,ATATATAT,0.231
4,ATAAGTCA,0.262
5,AAAATGAT,0.265
6,CAATAATA,0.237
7,CATAATCA,0.271
8,CTGCGATC,-0.0633
9,GGAATCGA,-0.059
10,CCATGTAG,-0.014
11,CTTAATAA,0.275
12,CTAAGTAC,0.016
13,ACGTAAGA,0.23
14,AGTTATTC,0.096
15,CTATCAAA,0.155
16,GCAATGTA,0.0481
17,AAAATGGA,0.309
18,AGATGACG,0.108
19,GAACCCAC,0.028
20,TTTACAAA,0.262
